Measured values as given in PubChem BioAssay AID1466 (National Center for Advancing Translational Sciences (NCATS), 2008).
Among all 200,000 compounds or so, about 10 (0.005%) were called active. About 8% were inconclusive and are not listed. The call rests on the fitted dose curve; in most records, active means well fitted inhibition curve with a large enough effect; inconclusive means small, poorly fitted or top-dose-only effect, or effect the other way, or another doubt; inactive means no such curve, though single readings can be large or run the other way. A selection follows.

The molecules below were run against Lysosomal alpha-glucosidase (Homo sapiens) (UniProt P10253) (assay: qHTS Assay for Inhibitors of Human alpha-Glucosidase as a Potential Chaperone Treatment of Pompe Disease). Conditions: purified human GAA, 4-MU-alpha-glucoside fluorescence; series mostly up to 76.9 µM; activity change, negative = inhibition: at the top concentration.
Description: NIH Chemical Genomics Center [NCGC] NIH Molecular Libraries Probe Production centers Network [MLPCN] MLPCN Grant: 1R03MH084841-01 Assay Submitter (PI): Wei Zheng NCGC Assay Overview: Alpha-glucosidase is responsible for hydrolysis of terminal, non-reducing 1,4-linked alpha-D-glucose residues with release of alpha-D-glucose. It is a lysosomal hydrolase that is required for the degradation of a small percentage (1-3%) of cellular glycogen in human. Deficiency of this enzyme results in glycogen-storage disease type II (GSDII), also referred to as Pompe disease, an autosomal recessive disorder. Structurally normal glycogen is accumulated in lysosomes and cytoplasm in affected patients, primarily in muscle tissues. Excessive glycogen storage within lysosomes may interrupt normal functioning of other organelles and leads to cellular injury. In turn, this leads to enlargement and dysfunction of the entire organ involved (eg, cardiomyopathy and muscle weakness). It has reported that the improper folding and trafficking of alpha-glucosidase resulting from the genetic mutations may account for a significant number of Pompe patients. […] We optimized this alpha-glucosidase assay in 1536-well plate format for identifying the novel small molecule inhibitors with the structures other than the sugar analogs in order to develop the new pharmacological chaperones.
NCGC Assay Protocol Summary: This is a fluorogenic enzyme assay with 4-methylumbelliferyl-alpha-D-[…] as the substrate and human alpha-glucosidase as the enzyme preparation. Upon the hydrolysis of this fluorogenic substrate, the resulting product, 1. 4-methyllumbelliferone, can be excited at 365 nm and emits at 440 nm which can be detected by a standard fluorescence plate reader. Data were normalized to the controls for basal activity (without enzyme) and 100% activity (with enzyme). In the AC50 values were determined from concentration-response data modeled with the standard Hill equation. Assay buffer: 50 mM citric acid (titrated with potassium phosphate to pH 5.0), 0.005% Tween-20, pH 5.0. (pH 5.0 is an optimal condition for this enzyme assay) 1536-well assay protocol for the human alpha-glucosidase: (1) Add 2 ul/well of enzyme (4 nM final) (2) Add 23 nL compounds in DMSO solution. The final titration was 0.7 nM to 77 uM. (3) Add 1 ul of substrate (400 uM final) (4) Incubate at room temperature for 20 min. (5) Add 2 ul stop solution (1M NaOH and 1M Glycine mixture, pH 10) (6) Detect the assay plate in a ViewLux plate reader (PerkinElmer) with Ex=365 nm and Em=440nm. Keywords: Alpha-glucosidase, Pompe Disease, pharmacological chaperone, chaperone therapy, high throughput screening, alpha-glucosidase inhibitor, MLSMR, MLSCN, NIH Roadmap, qHTS and NCGC
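Further: plate controls were uninhibited enzyme wells for no effect and no-enzyme background for full effect.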

Activity change, negative = inhibition, inactive:
CC1CCN(S(=O)(=O)c2ccc3ncn(CC(=O)N(C)C4CCCCC4)c(=O)c3c2)CC1 1.35%
Cc1nn(-c2ccccc2)c(=O)c2noc(C)c12 -3.66% [at 15.4 µM]
Cc1ccc(NNC(=O)c2c(F)cccc2Cl)cc1Cl 1.45% [at 15.4 µM]
Cc1c(C(=O)N(Cc2ccccc2)Cc2cccnc2)cnn1-c1ccc(F)cc1 -2.19%
CCOC(=O)C(=CNNc1ccsc1C(=O)OC)C(=O)OCC 3.25%
Cc1ccc(-c2csc(-c3cc(C)on3)n2)cc1 2.67%
CC(=O)Nc1ccc(S(=O)(=O)Nc2nccc(/C=C/c3ccccc3F)n2)cc1 4.07%
CCN1CCN(C(C(=O)NC2CCCC2)c2cc3c(cc2[N+](=O)[O-])OCO3)CC1 (stereo unspecified) 7%
Cc1ccc(C2CCN(C(=S)Nc3cccc(Cl)c3)C2)cc1 (stereo unspecified) -0.289%
COc1cccc(-c2ccc(SCC(=O)N3CCN(c4ccccc4)CC3)nn2)c1 -0.133%
COc1ccccc1-c1c(C#N)c(N)nc2c1CCC2 6.93% [at 15.4 µM]
Cc1noc(C)c1-c1nc(CSc2ccc(Cl)cc2)no1 -4.19%
C/C(=N/NC(=O)c1ccn(C)n1)c1ccncc1 -7.14%
O=C(COC(=O)c1ccccn1)Nc1cccc2ccccc12 -3.22%
CC(C)CCN1CCN(Cc2ccc(C(F)(F)F)cc2)CC1CCO (stereo unspecified) -11.2%
O=C(NC(Cc1c[nH]c2ccccc12)C(=O)O)/C(=C/c1ccco1)NC(=O)c1ccccc1 (stereo unspecified) 2.81%
COc1ccccc1-n1c(=S)[nH]c2c(sc(=S)n2-c2ccc(C)cc2C)c1=O -8.28%
COc1ccc(C)cc1NC(=O)NCc1ccccn1 10.1%
Cn1c(CC2Sc3ccccc3NC2=O)nnc1SCC(=O)c1ccc(Cl)cc1 (stereo unspecified) -4.88%
N#Cc1ccc(Oc2ccc(C(F)(F)F)cc2NC(=O)c2ccc(F)cc2)cc1 -0.785%
O=C(CSc1ccc([N+](=O)[O-])cn1)Nc1ccc(N2CCOCC2)c(Cl)c1 -3.22%
C/C(=N/O)c1ccc(N2C(=O)C3C4C=CC(C3C2=O)C2C3C(=O)N(c5ccc(/C(C)=N/O)cc5)C(=O)C3C42)cc1 (stereo unspecified) 10.2%
CC(=O)c1ccc(N=C2SCCCN2C(=O)C2CCCCC2)cc1 -10.5%
O=C(NNC(=S)NC(=O)c1cn(-c2ccccc2)nc1-c1ccccc1)c1ccncc1 -1.89%
COc1ccc(C)cc1NC(=S)Nc1ccccc1SC 4.13%
Cc1ccc(S(=O)(=O)NC(=O)N2CCCN(Cc3ccc(F)cc3)CC2)cc1 1.35%
Cc1ccc(/C=N/NC(=O)CN2CCN(Cc3ccccc3)CC2)s1 -2.78% [at 15.4 µM]
CCS(=O)(=O)c1ccc(O)c(NC(=O)COc2ccc(Cl)cc2)c1 -0.357%
CCc1nc2ccccc2c(C(=O)NCc2ccc(OC)cc2)c1C -0.62%
CCc1ccc(CN(C)C(=O)CCc2nnc(-c3ccc(-c4ccccc4)cc3)o2)nc1 -8.54%
CN(C)c1ccc(C=NCCc2ccc(S(N)(=O)=O)cc2)cc1 4.96%
COc1ccc(CN2CCC(c3nc4ccc(Cl)cc4[nH]3)CC2)cc1 5.4%
Cc1ccccc1CSc1nnc(-c2ccccc2)c(=O)[nH]1 0.989%
CCC(=O)OCCNc1nc(-c2ccccc2)nc2ccccc12 -7.1%
NNC(=O)c1cnn(-c2ccccc2)c1C(F)(F)F 3.92%
Cc1ccc(CN(Cc2cccnc2)C(=S)Nc2cccc(Cl)c2C)cc1 6.23%
CCOc1cc2c(Cl)ncnc2c(OCC)c1OCC -5.72%
CC12C(=O)N(c3ccccc3)C(=O)C1C(c1ccccc1)N1CCCN12 (stereo unspecified) -7.1% [at 15.4 µM]
CSc1nc(C)nc(C2CC2)c1C#N -7.16%
COc1ccc(C)cc1NC(=O)CSc1nnc(CC(=O)Nc2ccccc2F)n1C -0.43%
C=CCc1ccc(OCC(O)CN2CCN(Cc3ccccc3)CC2)c(OC)c1 (stereo unspecified) -3.75%
O=C(c1ccc(-c2ccccc2)cc1)C1CCCN(C(=O)c2cncs2)C1 (stereo unspecified) -8.3%
Cc1c(CCC(=O)O)c(=O)oc2cc3occ(-c4ccccc4)c3cc12 4.78% [at 15.4 µM]
Cc1n[nH]c(=O)n1-c1ccc(C(C)C)cc1 -9.22%
O=C(COC(=O)c1ccncc1)c1ccccc1 6.79%
O=C(Nc1ccc(S(=O)(=O)Nc2nccs2)cc1)c1cc(=O)[nH]c2ccccc12 -5.51% [at 15.4 µM]
COC(=O)c1ccc(CN2CCN(CCCc3ccccc3)C(CCO)C2)cc1 (stereo unspecified) 1.82%
Cc1cc(CO)nn1-c1ccc([N+](=O)[O-])cc1 -4.3%
Cc1ccc2cc(CN(c3ccc(C)c(C)c3)S(C)(=O)=O)c(=O)[nH]c2c1 3.2%
O=C(Cc1ccccc1)N1CCN(S(=O)(=O)c2ccc([N+](=O)[O-])cc2)CC1 -1.15%
CC(=O)c1c(-c2ccccc2)c2ccccc2[nH]c1=O 13.2%
c1ccc(-c2cc(N3CCCCC3)c3ccccc3n2)cc1 -11.8%
FC(F)(F)c1ccnc(Oc2ccc(C3=NCCS3)cc2)c1 -3.74%
O=C(O)CC1=C(Nc2ccccc2)C(=O)N(c2ccccc2)C1c1ccc(Cl)cc1 (stereo unspecified) -3.27%
CC1CCCN(CC(O)COc2ccc3c(c2)OCO3)C1 (stereo unspecified) -13.5%
COc1ccc(/C=C/CN2CCN(Cc3ccc(C)cc3)C(CCO)C2)cc1 (stereo unspecified) 2.06%
COc1cc(C)c(Cl)cc1S(=O)(=O)n1ccnc1 2.25%
CCOC(=O)C1(CC2CCCCO2)CCN(Cc2nc(-c3cccs3)oc2C)CC1 (stereo unspecified) -4.24%
O=C(c1ccc(OC2CCN(Cc3ccccn3)CC2)cc1)N1CCCCCC1 2.29%
c1ccc(Cc2cc[n+](Cc3ccccc3)cc2)cc1 1.18%
Cc1nc(N)[nH]c(=O)c1Oc1cccc(C(F)(F)F)c1 0.998%
CC(C)Oc1ccc(CCc2nnc(SCC(=O)O)n2-c2ccccc2)cc1 -0.523%
O=C(NC1C2CC3CC(C2)CC1C3)c1ccc(N2CCNCC2)c([N+](=O)[O-])c1 (stereo unspecified) -3.61% [at 15.4 µM]
CCN(CC)P(=O)(Nc1ccc(SC(F)F)cc1)c1ccc(N(C)C)cc1NC(=O)c1ccco1 (stereo unspecified) -15.2%
C=C(C)COc1ccc(-c2nc(N)ncc2-c2ccccc2OC)c(O)c1 -9.24%
CCN(CCn1cccn1)Cc1nc(-c2ccc(C(=O)OC)cc2)no1 -1.77%
O=C1Oc2ccccc2C(=O)/C1=C/c1ccccc1O 9.02%
Cc1ccc(S(=O)(=O)N2CCOCC2)cc1C(=O)OC1CCCCC1=O (stereo unspecified) -13.9%
N#CC1=C(N)Oc2c(ccc3cccnc23)C1c1ccncc1 (stereo unspecified) -8.01% [at 15.4 µM]
COC(=O)c1sccc1NN1C(=O)c2ccccc2C1=O -1.37%
CCc1ccc(-n2c(SCc3cc(=O)n4cc(Br)ccc4n3)nc3[nH]ncc3c2=O)cc1 -9.36%
O=C(c1ccc(F)cc1)n1c(=S)nc2ccccn21 -7.36%
COc1ccc(CN2CCCC(C(=O)c3ccc(Cl)cc3)C2)cc1Cn1cncn1 (stereo unspecified) -8.23%
CS(=O)(=O)c1ccc2nnn(OCC(=O)Nc3cccc(C#N)c3)c2c1 -3.63%
CCOC(=O)c1ccc(NNC(C)=O)c([N+](=O)[O-])c1 9.25%
COc1ccc(OC)c(NC(=O)CN(Cc2ccc(Cl)cc2)S(C)(=O)=O)c1 -6.41%
O=C(N/N=C/c1ccccn1)c1cccnc1 -6.66% [at 15.4 µM]
CCOC(=O)c1cnc2c(c(C)nn2CC)c1Cl 2.22%
CCc1nc(C)cn1S(=O)(=O)c1cc([N+](=O)[O-])ccc1Cl 3.68%
O=[N+]([O-])c1ccc(F)cc1Oc1nc(-c2cccnc2)nc2ccccc12 1.6%
COc1ccc(/C=C/C2=CC(C)(C)NC(=S)N2)c(OC)c1 -10.3%
COc1ccccc1C1CCN(C(=S)Nc2ccc(Br)cc2)CC1 -8.72% [at 15.4 µM]
Cc1ccc(-c2nn(-c3cccc(F)c3)cc2CNCCc2ccncc2)o1 -3.04%
Brc1ccc2nc(N3CCCC3)sc2c1 -7.16%
COc1ccc(Cl)cc1N(CC(=O)N1CCCCC1)S(C)(=O)=O -2.73%
Cn1nc(C(F)(F)F)cc1-c1ccc(/C=C(\C#N)C(=O)c2cccc(C(F)(F)F)c2)s1 -13.5%
COc1ccc(C(=O)Nc2ccc(NC(=O)C(C)C)nc2)cc1 10.4%
CC1Cc2ccccc2N1C(=O)CSc1nnc(C2CC2)n1C (stereo unspecified) -3.65%
Cc1nnsc1C(=O)NCc1c(F)cccc1Cl -5.04%
Cc1cc(Cl)ccc1NNC(=O)c1snnc1C -0.766%
COc1cc(C)c(S(=O)(=O)N2CCOCC2)c(C)c1C 5.9%
COc1ccccc1/C=C/C=N/NC(=O)CN1CCN(Cc2ccccc2)CC1 -13.8%
Cc1ccc(NC(=O)CSc2nnc(CNC(=O)c3ccccc3F)o2)cc1 6.34%
COc1cccc(NCCC(=O)c2cccc([N+](=O)[O-])c2)c1 3.03%
CC(C)N(Cc1ccccc1)C(=O)COC(=O)c1cnccn1 2.14%
O=C1Nc2ccc([N+](=O)[O-])cc2C1=Nc1cccc(CO)c1 7.58%
COc1cc(/C=C2/C(=O)ON=C2C)ccc1OCc1cccc(F)c1 3.02%
CCCCS(=O)c1snnc1C (stereo unspecified) 7.98%
COc1ccc(-c2nc(N)sc2C2(O)C(=O)Nc3c(Br)cc(F)cc32)cc1OC (stereo unspecified) -1.75%
COc1ccccc1NC(=O)c1cc(Cl)nc2ccccc12 -0.703% [at 15.4 µM]
Cc1c(C(=O)Nc2ccccc2)sc2nc3n(c(=O)c12)CCCCC3 -0.732%
Cc1noc(C)c1COc1ccc2ccc(=O)oc2c1 2.21%
O=C(CO/N=C/c1ccc(OC(F)F)cc1)NCc1ccc(F)cc1 -1.64%
COCc1cc(=O)[nH]c(-c2ccc(C(F)(F)F)cc2)n1 -0.699%
CC1CC(C)CN(C(=O)CSc2ccsc2[N+](=O)[O-])C1 (stereo unspecified) -9.98%
O=C(c1ccc(=O)oc1)N1CCC(C(O)(c2ccccc2)c2ccccc2)CC1 2.64%
